Measurements taken from publication PMC7862700, “An all-to-all approach to the identification of sequence-specific readers for epigenetic DNA modifications on cytosine”.

Key:
Experiment in all cases: DAPPL (digital affinity profiling via proximity ligation, sequencing); 10 mM Tris-HCl pH 7.5, 50 mM NaCl, 1 mM DTT, 4% glycerol, room temperature, 30 min; GST-TFs on glutathione beads, 16-mer random dsDNA library, 0.1% formaldehyde crosslink after washing; high values mean tight binding
[1] = target: T1, FLI1 (Homo sapiens, UniProt Q01543 1-452); conditions: protein: recombinant; tags: N-terminal GST; dsDNA, one strand shown
T1 sequence: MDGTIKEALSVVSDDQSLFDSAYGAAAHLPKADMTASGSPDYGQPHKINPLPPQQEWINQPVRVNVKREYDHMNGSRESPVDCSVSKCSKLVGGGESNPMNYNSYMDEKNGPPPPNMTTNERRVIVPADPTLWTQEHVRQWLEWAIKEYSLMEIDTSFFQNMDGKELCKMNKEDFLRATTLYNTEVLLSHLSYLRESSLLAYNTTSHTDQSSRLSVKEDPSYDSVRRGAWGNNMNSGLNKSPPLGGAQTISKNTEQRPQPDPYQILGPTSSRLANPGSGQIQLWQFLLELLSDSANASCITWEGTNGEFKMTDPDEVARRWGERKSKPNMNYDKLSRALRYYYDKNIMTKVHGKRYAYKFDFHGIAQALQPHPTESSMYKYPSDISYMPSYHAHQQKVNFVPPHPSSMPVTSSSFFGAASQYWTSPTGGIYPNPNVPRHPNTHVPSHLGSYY
Summary of the method: (§1)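 After expression in yeast as GST fusions, human transcription factors were bound to glutathione beads, DNA-barcoded and mixed with a tag-only sample. The pools were incubated with 200 nmole of a 16-mer random double-stranded DNA library in Tris/NaCl/DTT/glycerol buffer (30 min, room temperature), washed and crosslinked with 0.1% formaldehyde. Proximity ligation with BsaI/T4 ligase ran for 1 h at 37 °C, before PCR amplification and sequencing on an Illumina NextSeq500. Binding signal is a hexamer's read frequency for a factor divided by its frequency for the tag-only sample.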

[2] = target: T2, ELK1 (Homo sapiens, UniProt P19419 1-428); conditions: protein: recombinant; tags: N-terminal GST; dsDNA, one strand shown
T2 sequence: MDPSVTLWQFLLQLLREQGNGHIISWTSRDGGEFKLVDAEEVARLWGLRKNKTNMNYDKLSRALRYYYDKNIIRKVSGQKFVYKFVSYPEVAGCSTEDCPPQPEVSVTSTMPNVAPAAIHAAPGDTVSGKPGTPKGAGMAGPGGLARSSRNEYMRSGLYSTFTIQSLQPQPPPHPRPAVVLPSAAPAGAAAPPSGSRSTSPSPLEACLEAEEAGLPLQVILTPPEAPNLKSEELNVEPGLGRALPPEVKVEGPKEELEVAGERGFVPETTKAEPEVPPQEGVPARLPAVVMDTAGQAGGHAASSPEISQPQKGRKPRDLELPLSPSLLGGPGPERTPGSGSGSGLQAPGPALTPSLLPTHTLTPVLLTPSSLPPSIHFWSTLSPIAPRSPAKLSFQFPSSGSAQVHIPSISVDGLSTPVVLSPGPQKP
Summary of the method: as §1

[3] = target: T3, GABPA (Homo sapiens, UniProt Q06546 1-454); conditions: protein: recombinant; tags: N-terminal GST; dsDNA, one strand shown
T3 sequence: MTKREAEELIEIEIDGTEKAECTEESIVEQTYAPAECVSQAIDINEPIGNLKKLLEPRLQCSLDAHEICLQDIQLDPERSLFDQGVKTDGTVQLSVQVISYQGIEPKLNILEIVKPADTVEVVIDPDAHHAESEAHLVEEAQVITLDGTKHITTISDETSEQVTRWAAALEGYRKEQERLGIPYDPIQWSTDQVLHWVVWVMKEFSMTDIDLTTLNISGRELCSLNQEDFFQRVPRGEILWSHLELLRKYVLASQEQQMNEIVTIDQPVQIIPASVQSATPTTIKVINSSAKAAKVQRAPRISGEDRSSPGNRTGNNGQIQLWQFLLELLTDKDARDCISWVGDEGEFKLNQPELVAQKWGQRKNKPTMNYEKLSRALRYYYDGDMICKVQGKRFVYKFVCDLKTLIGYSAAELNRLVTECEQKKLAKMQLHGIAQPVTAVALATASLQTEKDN
Summary of the method: as §1

[4] = target: T4, ERG (Homo sapiens, UniProt P11308 1-479); conditions: protein: recombinant; tags: N-terminal GST; dsDNA, one strand shown
T4 sequence: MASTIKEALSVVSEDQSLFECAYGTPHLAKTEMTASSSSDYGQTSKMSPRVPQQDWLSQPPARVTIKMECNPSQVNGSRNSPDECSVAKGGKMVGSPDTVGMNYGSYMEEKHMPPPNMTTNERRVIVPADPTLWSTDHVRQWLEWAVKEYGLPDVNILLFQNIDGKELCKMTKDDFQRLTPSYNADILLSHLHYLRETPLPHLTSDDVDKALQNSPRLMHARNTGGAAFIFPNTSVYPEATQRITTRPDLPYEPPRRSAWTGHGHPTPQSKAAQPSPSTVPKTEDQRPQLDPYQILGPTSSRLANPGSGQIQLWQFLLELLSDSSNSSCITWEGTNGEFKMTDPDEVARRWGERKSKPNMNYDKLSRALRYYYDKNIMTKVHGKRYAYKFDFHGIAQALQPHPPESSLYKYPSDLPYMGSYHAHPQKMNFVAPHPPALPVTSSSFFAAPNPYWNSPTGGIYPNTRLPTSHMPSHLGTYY
Summary of the method: as §1

[5] = target: ELF1 (Homo sapiens, UniProt P32519 1-619); conditions: protein: recombinant; tags: N-terminal GST; dsDNA, one strand shown
Summary of the method: as §1

[6] = target: T5, EHF (Homo sapiens, UniProt Q9NZC4 1-300); conditions: protein: recombinant; tags: N-terminal GST; dsDNA, one strand shown
T5 sequence: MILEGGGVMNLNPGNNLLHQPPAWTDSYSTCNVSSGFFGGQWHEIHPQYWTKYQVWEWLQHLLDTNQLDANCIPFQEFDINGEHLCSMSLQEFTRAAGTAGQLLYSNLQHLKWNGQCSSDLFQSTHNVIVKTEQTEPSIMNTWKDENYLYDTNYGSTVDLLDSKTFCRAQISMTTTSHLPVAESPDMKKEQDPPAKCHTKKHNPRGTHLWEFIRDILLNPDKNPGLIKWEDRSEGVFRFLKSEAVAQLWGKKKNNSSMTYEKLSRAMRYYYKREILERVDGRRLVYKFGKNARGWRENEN
Summary of the method: as §1

[7] = target: SPI1 (Homo sapiens, UniProt P17947 1-270); conditions: protein: recombinant; tags: N-terminal GST; dsDNA, one strand shown
Summary of the method: as §1

[8] = target: SPIB (Homo sapiens, UniProt Q01892 1-262); conditions: protein: recombinant; tags: N-terminal GST; dsDNA, one strand shown
Summary of the method: as §1

[9] = target: T6, ELK3 (Homo sapiens, UniProt P41970 1-407); conditions: protein: recombinant; tags: N-terminal GST; dsDNA, one strand shown
T6 sequence: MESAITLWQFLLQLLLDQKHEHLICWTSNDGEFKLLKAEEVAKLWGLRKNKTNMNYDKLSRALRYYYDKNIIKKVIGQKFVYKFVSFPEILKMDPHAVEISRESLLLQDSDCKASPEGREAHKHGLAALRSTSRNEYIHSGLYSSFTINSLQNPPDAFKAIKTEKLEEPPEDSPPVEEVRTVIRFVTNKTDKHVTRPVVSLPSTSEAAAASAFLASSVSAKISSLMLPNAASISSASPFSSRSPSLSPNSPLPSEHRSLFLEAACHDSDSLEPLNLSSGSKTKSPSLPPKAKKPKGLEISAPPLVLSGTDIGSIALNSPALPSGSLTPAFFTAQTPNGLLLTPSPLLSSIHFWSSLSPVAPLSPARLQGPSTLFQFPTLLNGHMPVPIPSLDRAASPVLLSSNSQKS
Summary of the method: as §1

[10] = target: T7, FEV (Homo sapiens, UniProt Q99581 1-238); conditions: protein: recombinant; tags: N-terminal GST; dsDNA, one strand shown
T7 sequence: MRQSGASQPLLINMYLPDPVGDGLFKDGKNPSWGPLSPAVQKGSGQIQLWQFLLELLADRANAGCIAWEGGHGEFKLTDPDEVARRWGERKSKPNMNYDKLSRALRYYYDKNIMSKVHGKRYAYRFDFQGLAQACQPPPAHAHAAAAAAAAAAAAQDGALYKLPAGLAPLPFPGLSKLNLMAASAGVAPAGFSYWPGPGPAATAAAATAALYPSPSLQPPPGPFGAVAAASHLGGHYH
Summary of the method: as §1

[11] = target: ETV5 (Homo sapiens, UniProt P41161 1-510); conditions: protein: recombinant; tags: N-terminal GST; dsDNA, one strand shown
Summary of the method: as §1

[12] = target: HSF1 (Homo sapiens, UniProt Q00613 1-529); conditions: protein: recombinant; tags: N-terminal GST; chain copies: 3; dsDNA, one strand shown
Summary of the method: as §1

[13] = target: T8, SPIC (Homo sapiens, UniProt Q8N5J4 1-248); conditions: protein: recombinant; tags: N-terminal GST; dsDNA, one strand shown
T8 sequence: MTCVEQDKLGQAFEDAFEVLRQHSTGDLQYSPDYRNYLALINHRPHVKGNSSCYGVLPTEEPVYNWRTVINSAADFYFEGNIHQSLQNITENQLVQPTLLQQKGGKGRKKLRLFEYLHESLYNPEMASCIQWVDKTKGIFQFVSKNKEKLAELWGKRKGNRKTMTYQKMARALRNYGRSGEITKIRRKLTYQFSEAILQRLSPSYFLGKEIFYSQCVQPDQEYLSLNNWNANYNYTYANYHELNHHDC
Summary of the method: as §1

[14] = target: ELF4 (Homo sapiens, UniProt Q99607 1-663); conditions: protein: recombinant; tags: N-terminal GST; dsDNA, one strand shown
Summary of the method: as §1

[15] = target: T9, ELK4 (Homo sapiens, UniProt P28324-2 1-405); conditions: protein: recombinant; tags: N-terminal GST; dsDNA, one strand shown
T9 sequence: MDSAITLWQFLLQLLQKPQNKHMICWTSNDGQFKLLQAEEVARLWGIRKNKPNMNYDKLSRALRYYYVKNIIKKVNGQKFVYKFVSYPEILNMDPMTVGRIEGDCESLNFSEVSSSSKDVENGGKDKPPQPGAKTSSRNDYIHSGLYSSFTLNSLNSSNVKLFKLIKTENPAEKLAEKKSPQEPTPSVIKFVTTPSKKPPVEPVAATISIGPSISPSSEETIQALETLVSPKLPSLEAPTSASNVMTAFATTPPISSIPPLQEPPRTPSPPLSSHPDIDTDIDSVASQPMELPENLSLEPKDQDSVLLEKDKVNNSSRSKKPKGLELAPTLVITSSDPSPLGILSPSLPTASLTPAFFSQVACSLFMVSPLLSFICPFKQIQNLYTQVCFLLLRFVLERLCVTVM
Summary of the method: as §1

[16] = target: T10, ETV2 (Homo sapiens, UniProt O00321 1-342); conditions: protein: recombinant; tags: N-terminal GST; dsDNA, one strand shown
T10 sequence: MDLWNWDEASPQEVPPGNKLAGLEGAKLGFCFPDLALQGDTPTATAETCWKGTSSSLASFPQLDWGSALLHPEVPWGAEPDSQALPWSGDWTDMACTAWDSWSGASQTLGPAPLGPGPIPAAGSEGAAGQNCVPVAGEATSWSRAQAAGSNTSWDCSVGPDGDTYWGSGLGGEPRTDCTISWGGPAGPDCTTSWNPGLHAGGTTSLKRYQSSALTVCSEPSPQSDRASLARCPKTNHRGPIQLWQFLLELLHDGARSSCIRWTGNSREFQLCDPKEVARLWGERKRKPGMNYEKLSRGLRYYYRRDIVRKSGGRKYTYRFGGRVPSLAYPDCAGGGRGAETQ
Summary of the method: as §1

[17] = target: T11, ELF3 (Homo sapiens, UniProt P78545 1-371); conditions: protein: recombinant; tags: N-terminal GST; dsDNA, one strand shown
T11 sequence: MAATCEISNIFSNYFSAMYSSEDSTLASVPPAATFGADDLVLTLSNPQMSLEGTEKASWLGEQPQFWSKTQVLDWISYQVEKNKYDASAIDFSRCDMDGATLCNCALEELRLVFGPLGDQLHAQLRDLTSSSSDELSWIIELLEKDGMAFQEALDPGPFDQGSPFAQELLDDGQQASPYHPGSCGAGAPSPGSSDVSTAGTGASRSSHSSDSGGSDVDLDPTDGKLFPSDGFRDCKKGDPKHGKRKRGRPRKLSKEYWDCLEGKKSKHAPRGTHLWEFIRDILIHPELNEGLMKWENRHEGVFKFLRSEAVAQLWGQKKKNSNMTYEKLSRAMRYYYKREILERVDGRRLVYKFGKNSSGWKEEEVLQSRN
Summary of the method: as §1

[18] = target: CRX (Homo sapiens, UniProt O43186 1-299); conditions: protein: recombinant; tags: N-terminal GST; dsDNA, one strand shown
Summary of the method: as §1

[19] = target: ETV1 (Homo sapiens, UniProt P50549 1-477); conditions: protein: recombinant; tags: N-terminal GST; dsDNA, one strand shown
Summary of the method: as §1

Chain of ELF4 (Q99607 whole entry): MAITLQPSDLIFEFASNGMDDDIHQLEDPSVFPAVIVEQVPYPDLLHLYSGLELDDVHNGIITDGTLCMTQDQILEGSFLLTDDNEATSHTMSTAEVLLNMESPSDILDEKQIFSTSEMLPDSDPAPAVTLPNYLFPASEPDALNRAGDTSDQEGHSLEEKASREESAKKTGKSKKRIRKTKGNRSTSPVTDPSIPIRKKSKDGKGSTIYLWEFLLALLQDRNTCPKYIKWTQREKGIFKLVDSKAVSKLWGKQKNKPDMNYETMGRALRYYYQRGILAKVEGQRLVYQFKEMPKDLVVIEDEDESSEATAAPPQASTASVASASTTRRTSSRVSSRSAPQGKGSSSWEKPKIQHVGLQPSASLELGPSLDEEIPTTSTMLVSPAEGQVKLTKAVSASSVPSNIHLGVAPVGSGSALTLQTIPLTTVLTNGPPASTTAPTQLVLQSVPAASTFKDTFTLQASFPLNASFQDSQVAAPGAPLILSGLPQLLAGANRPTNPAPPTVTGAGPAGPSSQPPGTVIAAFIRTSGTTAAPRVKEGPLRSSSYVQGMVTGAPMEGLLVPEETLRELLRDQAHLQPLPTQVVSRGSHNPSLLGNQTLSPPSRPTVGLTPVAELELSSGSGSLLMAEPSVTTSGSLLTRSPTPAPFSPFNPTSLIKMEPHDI
Chain of HSF1 (Q00613 whole entry): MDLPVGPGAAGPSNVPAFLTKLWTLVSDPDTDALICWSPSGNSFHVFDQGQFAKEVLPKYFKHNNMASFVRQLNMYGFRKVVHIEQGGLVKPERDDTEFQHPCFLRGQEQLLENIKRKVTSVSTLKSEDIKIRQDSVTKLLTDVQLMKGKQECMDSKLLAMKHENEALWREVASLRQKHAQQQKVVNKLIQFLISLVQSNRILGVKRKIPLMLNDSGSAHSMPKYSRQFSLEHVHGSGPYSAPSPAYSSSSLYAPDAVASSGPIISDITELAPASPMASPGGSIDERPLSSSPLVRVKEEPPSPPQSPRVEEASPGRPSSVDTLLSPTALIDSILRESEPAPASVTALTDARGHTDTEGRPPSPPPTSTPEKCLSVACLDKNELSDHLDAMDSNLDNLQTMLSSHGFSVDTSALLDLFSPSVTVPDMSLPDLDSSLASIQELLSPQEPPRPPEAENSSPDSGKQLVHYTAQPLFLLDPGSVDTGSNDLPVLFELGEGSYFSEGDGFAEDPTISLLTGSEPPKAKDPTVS
Chain of ETV5 (P41161 whole entry): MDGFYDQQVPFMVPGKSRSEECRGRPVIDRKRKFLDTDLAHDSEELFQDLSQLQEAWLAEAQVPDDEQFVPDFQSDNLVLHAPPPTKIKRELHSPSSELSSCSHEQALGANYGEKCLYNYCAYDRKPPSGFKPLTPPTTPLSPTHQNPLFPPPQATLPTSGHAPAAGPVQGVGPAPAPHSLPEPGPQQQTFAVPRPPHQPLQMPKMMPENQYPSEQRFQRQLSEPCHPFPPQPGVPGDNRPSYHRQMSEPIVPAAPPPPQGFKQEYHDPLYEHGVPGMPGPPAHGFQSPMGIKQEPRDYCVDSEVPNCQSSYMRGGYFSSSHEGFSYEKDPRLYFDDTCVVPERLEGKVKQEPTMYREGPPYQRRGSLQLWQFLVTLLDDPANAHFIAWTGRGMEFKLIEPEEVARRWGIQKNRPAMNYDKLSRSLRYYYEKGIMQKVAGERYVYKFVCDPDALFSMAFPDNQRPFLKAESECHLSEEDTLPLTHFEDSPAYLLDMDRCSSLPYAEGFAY
Chain of SPIB (Q01892 whole entry): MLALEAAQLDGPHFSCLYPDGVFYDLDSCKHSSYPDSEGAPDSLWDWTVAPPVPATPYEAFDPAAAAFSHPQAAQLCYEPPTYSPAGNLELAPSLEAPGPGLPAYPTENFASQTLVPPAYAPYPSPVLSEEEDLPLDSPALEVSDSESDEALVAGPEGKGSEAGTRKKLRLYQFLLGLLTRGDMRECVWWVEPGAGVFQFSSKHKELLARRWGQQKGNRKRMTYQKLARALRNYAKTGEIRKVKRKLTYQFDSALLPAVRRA
Chain of ETV1 (P50549 whole entry): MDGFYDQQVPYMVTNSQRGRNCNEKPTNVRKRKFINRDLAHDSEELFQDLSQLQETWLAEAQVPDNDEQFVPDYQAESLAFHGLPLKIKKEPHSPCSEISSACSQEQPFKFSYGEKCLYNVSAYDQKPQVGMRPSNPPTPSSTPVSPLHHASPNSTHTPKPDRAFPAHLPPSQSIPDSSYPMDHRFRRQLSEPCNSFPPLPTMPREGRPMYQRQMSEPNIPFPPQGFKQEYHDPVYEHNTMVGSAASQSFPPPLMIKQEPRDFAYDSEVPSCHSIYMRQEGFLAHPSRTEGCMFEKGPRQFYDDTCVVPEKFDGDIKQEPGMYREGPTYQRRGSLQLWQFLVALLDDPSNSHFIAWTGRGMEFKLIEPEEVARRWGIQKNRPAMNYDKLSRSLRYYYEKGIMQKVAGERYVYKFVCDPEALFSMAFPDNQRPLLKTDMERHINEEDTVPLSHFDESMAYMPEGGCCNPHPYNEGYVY
Chain of CRX (O43186 whole entry): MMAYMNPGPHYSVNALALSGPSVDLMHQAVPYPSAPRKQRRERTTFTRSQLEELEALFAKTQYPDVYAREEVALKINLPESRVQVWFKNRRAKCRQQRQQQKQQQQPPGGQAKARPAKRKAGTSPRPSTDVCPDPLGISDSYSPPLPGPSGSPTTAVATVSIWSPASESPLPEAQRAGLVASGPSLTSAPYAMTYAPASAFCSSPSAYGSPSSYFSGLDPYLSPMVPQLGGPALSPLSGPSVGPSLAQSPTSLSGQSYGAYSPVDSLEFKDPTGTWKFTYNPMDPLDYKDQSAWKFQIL
Chain of ELF1 (P32519 whole entry): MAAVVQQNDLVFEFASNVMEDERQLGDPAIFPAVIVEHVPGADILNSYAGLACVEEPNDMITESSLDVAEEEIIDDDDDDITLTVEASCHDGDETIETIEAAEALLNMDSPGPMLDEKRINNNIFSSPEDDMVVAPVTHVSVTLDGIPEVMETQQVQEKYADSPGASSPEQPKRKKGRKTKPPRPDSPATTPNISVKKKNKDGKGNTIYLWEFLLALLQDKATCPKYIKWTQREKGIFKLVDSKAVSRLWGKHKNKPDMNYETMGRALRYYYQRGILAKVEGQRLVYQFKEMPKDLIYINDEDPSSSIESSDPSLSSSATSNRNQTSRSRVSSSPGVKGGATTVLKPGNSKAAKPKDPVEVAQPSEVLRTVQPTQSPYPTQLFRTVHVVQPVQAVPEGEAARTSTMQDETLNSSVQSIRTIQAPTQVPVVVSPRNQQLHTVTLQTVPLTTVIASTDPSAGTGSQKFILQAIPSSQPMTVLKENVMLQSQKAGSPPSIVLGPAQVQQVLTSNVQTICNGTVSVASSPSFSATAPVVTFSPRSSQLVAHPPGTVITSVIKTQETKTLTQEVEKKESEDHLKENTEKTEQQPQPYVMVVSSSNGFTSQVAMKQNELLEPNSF

In the case of AAAATT, the binding signal [1] is reported as 1.35 fold enrichment (6-mer frequency, TF over GST control), the binding signal [2] is reported as 1.34 fold enrichment (6-mer frequency, TF over GST control) and the binding signal [3] is reported as 1.38 fold enrichment (6-mer frequency, TF over GST control). The binding signal [4] was 1.28 fold enrichment (6-mer frequency, TF over GST control), the binding signal [5] was 1.34 fold enrichment (6-mer frequency, TF over GST control) and the binding signal [6] was 1.26 fold enrichment (6-mer frequency, TF over GST control). For the same sequence, the binding signal [7] was 1.32 fold enrichment (6-mer frequency, TF over GST control), the binding signal [8] was 1.45 fold enrichment (6-mer frequency, TF over GST control) and the binding signal [9] was 1.33 fold enrichment (6-mer frequency, TF over GST control). The binding signal [10] was 1.29 fold enrichment (6-mer frequency, TF over GST control), the binding signal [11] was 1.4 fold enrichment (6-mer frequency, TF over GST control) and the binding signal [12] was 1.73 fold enrichment (6-mer frequency, TF over GST control). The binding signal [13] was 1.2 fold enrichment (6-mer frequency, TF over GST control), the binding signal [14] was 1.41 fold enrichment (6-mer frequency, TF over GST control) and the binding signal [15] was 1.34 fold enrichment (6-mer frequency, TF over GST control). The binding signal [16] was 1.54 fold enrichment (6-mer frequency, TF over GST control), the binding signal [17] was 1.43 fold enrichment (6-mer frequency, TF over GST control) and the binding signal [18] was 1.46 fold enrichment (6-mer frequency, TF over GST control). The binding signal [19] was 1.36 fold enrichment (6-mer frequency, TF over GST control).
